Only a selection was taken, and hits are over-represented in it overall.
ST2 inh: inhibitors of human ST2 (IL1RL1) binding to IL-33; AID 1259354; AlphaLISA ST2-Fc/biotin-IL-33 interaction, 1 h; Q01638; 78,000 tested, 2.3% active; inhibition, % for hits at 17 µM; in the data active = inhibition above about 30%
Target sequence (Q01638 whole entry, looked up): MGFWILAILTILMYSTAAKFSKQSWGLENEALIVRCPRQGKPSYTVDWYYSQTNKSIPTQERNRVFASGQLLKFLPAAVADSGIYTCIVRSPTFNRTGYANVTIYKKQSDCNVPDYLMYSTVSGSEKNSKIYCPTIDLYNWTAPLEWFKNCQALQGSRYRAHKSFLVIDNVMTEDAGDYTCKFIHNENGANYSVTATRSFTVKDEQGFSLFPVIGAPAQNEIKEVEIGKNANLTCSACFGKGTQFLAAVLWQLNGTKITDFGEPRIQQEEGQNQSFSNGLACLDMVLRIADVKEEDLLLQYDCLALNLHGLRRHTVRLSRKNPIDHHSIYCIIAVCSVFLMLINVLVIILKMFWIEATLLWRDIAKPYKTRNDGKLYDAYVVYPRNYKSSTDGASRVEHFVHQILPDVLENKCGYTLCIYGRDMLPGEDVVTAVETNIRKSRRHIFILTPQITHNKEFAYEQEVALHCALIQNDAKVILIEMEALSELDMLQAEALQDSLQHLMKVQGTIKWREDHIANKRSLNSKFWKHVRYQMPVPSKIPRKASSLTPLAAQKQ
Each line names hits and unclear results; the compound was inactive in the other large screens.

Cc1ccnc(NC(c2ccncc2)c2ccc3cccnc3c2O)c1 (configuration not stated)	none
O=C(Nc1ccc(N2CCCC2)cc1)c1cc(I)ccc1Cl	ST2 inh 51%
Cc1c(C(=O)N2CCCC2)oc2ccc(S(=O)(=O)N3CCCC(C)C3)cc12 (configuration not stated)	none
Cc1ccc(Cl)cc1NC(=O)c1ccccc1C(=O)Nc1cc(Cl)ccc1C	none
O=C1[C@H]2[C@@H](C(=O)N1c1ccccc1)[C@@]1(CO)C=C[C@H]2O1	none
Cc1ccc2[nH]c3c(c2c1)CN(Cc1ccccc1)CC3	none
CCOc1cc(C(=O)Nc2c(C(N)=O)oc3ccccc23)cc(OCC)c1OCC	none
Cc1ccc(Nc2cc(C)nc(Nc3ccc(NC(=O)C(C)(C)C)cc3)n2)cc1	ST2 inh 33%
O=C(Nc1c(C(=O)Nc2cccc(F)c2)oc2ccccc12)c1ccc(F)cc1	none
CC(=O)N1CCN(C(=O)C[C@@H]2C[C@@H](C(C)C)[C@H](CNC(=O)CCC(=O)O)C=C2C)CC1	none
Nn1c(CCC(=O)O)nc2sc3c(c2c1=O)CCCC3	none
Cc1cc(Br)c2c3c(c(N)c(=O)[nH]c13)-c1ccccc1C2=O	ST2 inh 45%
COCCNC(=O)[C@@H](C)C1CC[C@@]2(C)CC[C@H](NC(=O)c3ccncc3)[C@@H](C)[C@@H]2[C@H]1O (some centres not stated)	none
NC(=O)c1nn(-c2ccccc2)nc1NC(=O)Cn1c(-c2nonc2N)nc2ccccc21	none
CN(C)c1ccc(/C=C2/SC(=Nc3ccccc3Cl)NC2=O)cc1	ST2 inh 39%
Cc1cc(C)n2nc(SCCC(=O)NCc3ccc4c(c3)OCO4)nc2n1	none
CC(C)CC(=O)OCC1=CCCC2C1(C)CCC(C)C2(C)CCC(C)CC(=O)O (configuration not stated)	none
COc1cc(NC(=O)N[C@H]2CO[C@H]3[C@@H]2OC[C@@H]3Nc2nccc(-c3cccs3)n2)cc(OC)c1	none
CCOc1ccc(-c2[nH]nc3c2C2(C(=O)N(CC(=O)O)c4ccccc42)C(C#N)=C(N)O3)cc1 (configuration not stated)	none
Cc1ccc2c(C)nc(N3CCCC(C(=O)N4CCC(Oc5ccccc5F)CC4)C3)nc2c1 (configuration not stated)	none
CCn1ccnc1CN1CCC(CCC(=O)Nc2ccc(OC)cc2OC)CC1	none
COc1ccccc1Cc1noc(COc2cccc(C)c2C)n1	none
N#C/C(=C\c1ccc(-c2cccc(C(F)(F)F)c2)o1)C(=O)O	none
COc1ccc(Nc2cc(C)nc(-c3ccccc3)n2)cc1	none
Cc1cc(C)c2c(=O)cc(C3C(=O)c4ccccc4C3=O)[nH]c2c1	none
O=S(=O)(c1ccc2c(c1)OCCO2)N1CCC(n2cnc3cccnc32)CC1	ST2 inh 98%
O=Cc1ccc(OCC(=O)O)c(I)c1	none
Cc1ccc(C23C[C@@H]4C[C@@H](CC(C(=O)NC(C)C(=O)O)(C4)C2)C3)cc1 (some centres not stated)	none
CNC(=O)C(C)N(C)Cc1cccc(C(=O)OC)c1 (configuration not stated)	none
Cc1nn(S(=O)(=O)c2ccccc2)c(C)c1Sc1ccc([N+](=O)[O-])cc1	none
Cc1c(CC(Cl)(Cl)Cl)c2c(n1-c1ccc([N+](=O)[O-])cc1)CCCC2=O	ST2 inh 41%
CC(C)c1ccc(C(=O)Nc2cccc(-c3nc4ncccc4o3)c2)cc1	none
Cn1c(=O)cc(SCC(=O)Nc2ccc(F)c(Cl)c2)c2ccccc21	none
N=C1S/C(=C\c2ccccc2F)C(=O)N1c1ccc2c(c1)OCO2	none
O=C(Nc1ccccc1F)c1cc2ccccc2o1	none
CCC(CC)C(=O)Nc1cccc(OCc2cc(=O)n3cc(Cl)ccc3n2)c1	none
Cc1[nH]nc(SCC(=O)Nc2c(C)n(C)n(-c3ccccc3)c2=O)c1[N+](=O)[O-]	none
CC(=O)c1ccc2c(c1)c1ccccc1n2C	none
CCOc1ccc(/C=C2\N=C(c3cccc(I)c3)OC2=O)cc1	none
CN1CCCC(CN(CCc2ccccc2)C(=O)C2=CCCC2)C1 (configuration not stated)	none
O=C1NC(=Nc2ccccc2)SC1(CO)CO	none
CCC(c1ccccc1)c1nc(-c2ccncc2)no1 (configuration not stated)	none
O=C1C(Nc2cccc(C(F)(F)F)c2)=C(N2CCOCC2)C(=O)c2ccccc21	ST2 inh 67%
Cc1noc(C)c1S(=O)(=O)NCc1ccc(F)cc1	none
Cc1cc(C(=O)O)c2ccccc2n1	none
COc1ccc(N=Cc2cc3c(cc2O)OC(N)=C(C#N)C3c2cccc(F)c2)cc1 (configuration not stated)	ST2 inh 33%
COc1ccc(N2C(=O)C(O)=CC2(OC)c2ccccc2)cc1 (configuration not stated)	ST2 inh 45.0%
O=C(Nc1ccccc1)C1C(c2ccccc2)=C1c1ccccc1	none
CNC(=O)c1ccc(Cn2c(=O)c3cc(OC)c(OC)cc3n(CC(=O)N3CCCCCC3)c2=O)cc1	none
COc1ccccc1NC(=O)C1=C(C)Nc2ncnn2C1c1cccc([N+](=O)[O-])c1 (configuration not stated)	none
Cc1ccc(S(=O)(=O)N=C2C=CC(=O)c3ccccc32)c(C)c1	ST2 inh 61%
Cc1cc(C)n(CC(=O)N(CC2CCN(C3CCCC3)CC2)CC2CCCO2)n1 (configuration not stated)	none
Cc1nn(C)c(C)c1CCC(=O)NC1CCCc2c1cnn2-c1ccc(F)cc1F (configuration not stated)	none
CC(=O)OCCn1nc(-c2ccccc2)c2ccccc2c1=O	none
O=C(Cn1c2ccccc2c(=O)c2ccccc21)Oc1ccccc1F	none
CC(C)(C)c1ccccc1OCC(O)CN1CCN(Cc2ccc3c(c2)OCO3)CC1 (configuration not stated)	ST2 inh 97%
